Source: PubChem BioAssay (NCI)
The panel holds about 83,000 compounds, 20% with a hit somewhere; the sample as a whole holds those more often.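 Note: values are percent growth. 100 is the growth of untreated cells, values between 100 and 0 indicate rising inhibition; between -100 and 0 indicates cell death.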 Active and inactive are the calls of the source. How the source made its calls: active means growth percent below 10; inactive means the rest.

System: MDA-MB-468 breast
Assay: NCI-60 one-dose screen, 48 h (100 = growth as untreated, 0 = no growth, -100 = all killed)
Settings: 10 µM unless noted

Row | SMILES | growth
1 | O=C1c2ccccc2CCc2ccccc21 | 95.2% (inactive)
2 | COc1cc2c(Nc3ccc(Br)cc3F)ncnc2cc1OCC1CCN(C)CC1 | -23.3% (active)
3 | O=C(CCCCNC(=O)c1nc(-c2ccccc2)n(-c2ccccc2)n1)NO | 55.4% (inactive)
4 | CC(C)(C)c1ccc(OCCCCCCCN2CCNCC2)cc1 | -54% (active)
5 | COc1ccc(/C=C/c2c(C(C)=O)c(C)nc3ccccc23)cc1 | 39.6% (inactive)
6 | C=C(C)[C@@H]1CC[C@]2(C)[C@H](CC=C3[C@@H]4CC(C)(C)CC[C@]4(C(N)=O)CC[C@]32C)[C@@]1(C)CCC#N | 15.1% (inactive)
7 | CCn1cc(-c2cc(-c3ccc(Cl)cc3)nc(N)n2)c(-c2ccc(Br)cc2)n1 | 72.7% (inactive)
8 | O=C(Nc1ccc(Cl)cc1)c1cc(-c2ccc(F)cc2)c2sc(=O)[nH]c2n1 | -8.3% (active)
9 | N#C/C(=C\c1ccc(Br)cc1)c1cc2ccccc2[nH]1 | 82.8% (inactive)
10 | O=C(NCCN1CCOCC1)Nc1ccc(-c2cc3c(Nc4ccc(Oc5cccc(C(F)(F)F)c5)c(Cl)c4)ncnc3s2)cc1 | -28.3% (active)
11 | CCn1cc(C(=O)NN=C2CCCCCC2)c(=O)c2ccc(C)nc21 | 85.9% (inactive)
12 | Cn1cc(-c2csc(-c3cn(C(=O)OC(C)(C)C)c4ccccc34)n2)c2cccnc21 | -8.84% (active)
13 | CCCCCC(/C=N\NC(=S)N/N=C/C(=C/c1ccccc1)CCCCC)=C\c1ccccc1 | 47.4% (inactive)
14 | CC(=O)C1C(=O)C(=O)N(c2ccc(Cl)c(Cl)c2)C1=O (centres undefined) | 115% (inactive)
15 | Cc1cc(O)c2c(c1)C[C@H]1[C@@H]3CC[C@H]4CC(=O)CC[C@]4(C)[C@H]3CC(=O)[C@]21C | 71.4% (inactive)
16 | CC(C)n1cnc2c(=S)nc[nH]c21 | 104% (inactive)
17 | O=C(Nc1ccc(Br)cc1F)c1cc(Cl)ccc1O | -14.5% (active)
18 | CCCCN1CCN(c2ccc3nc(-c4ccc5nc(-c6ccc(OCC)cc6)[nH]c5c4)[nH]c3c2)CC1 | 67.3% (inactive)
19 | NS(=O)(=O)c1cccc(Nc2nc(SCC(=O)c3ccc(Cl)cc3)nc3c2CCC3)c1 | 79.8% (inactive)
20 | Nc1ccn(Cc2nnc(CCC(=O)c3nc4ccccc4[nH]3)o2)c(=O)n1 | 79% (inactive)

Row | SMILES | growth
21 | COc1cc(-c2nc(C(=O)NCC(=O)NO)nn2-c2ccc(Cl)cc2)cc(OC)c1OC | 112% (inactive)
22 | COc1ccc(/C=C2\Oc3cc(OCCCCCN4CCCCC4)ccc3C2=O)cc1OC | 57.6% (inactive)
23 | O=C(c1ccccc1)C(O)C(Br)(CBr)c1ccccc1 (centres undefined) | 50.7% (inactive)
24 | CN(C)c1nc2c([nH]1)c(=O)n(C)c(=O)n2C | 101% (inactive)
25 | c1ccc(-c2n[nH]c(-c3ccccn3)n2)nc1 | 100% (inactive)
26 | Oc1ccccc1/C=N\NC(=S)Nc1ccc(F)cc1 | 2.61% (active)
27 | COc1ccc(/C(C)=N/NC(=O)CSc2nc3ccccc3c(=O)n2Cc2ccc(S(N)(=O)=O)cc2)c(OC)c1 | 93.9% (inactive)
28 | CCOC(=O)/C(C#N)=C/c1cccc(C)c1 | 90.9% (inactive)
29 | COc1ccc(CNc2c3ccccc3nc3ccccc23)c(OC)c1 | 4.83% (active)
30 | Cn1cc(-c2nc(-c3c[nH]c4ncc(F)cc34)cs2)c2cccnc21 | -0.356% (active)
31 | C=C(C)[C@@H]1CC[C@]2(C)[C@H](C(=O)C=C3[C@@H]4C[C@](C)(C(=O)N5CCN(C)CC5)CC[C@]4(C)CC[C@]32C)[C@@]1(C)CCC#N | -76.5% [100 µM] (active)
32 | CC(C)(C)OC(=O)N1C/C(=C\c2ccoc2)C(=O)/C(=C/c2ccoc2)C1 | 97.3% (inactive)
33 | CCSc1nc(NC)c2cc(-c3ccc(C(F)(F)F)cc3)ccc2n1 | 110% (inactive)
34 | NS(=O)(=O)Oc1ccc(-c2ccc3sccc3c2)cc1 | 87.1% (inactive)
35 | COc1cc(/C=N/Nc2ncc(-c3cc4cc5c(cc4o3)OCO5)s2)cc(OC)c1OC | 25.2% (inactive)
36 | COc1cc(/C=C/C(=O)C(=Cc2ccc(F)c(F)c2)C(=O)/C=C/c2ccc(O)c(OC)c2)ccc1O | 25.6% (inactive)
37 | Cc1ccc(C2(C)NC(=O)N(CC(=O)Nc3cccc(C)c3)C2=O)cc1 (centres undefined) | 89% (inactive)
38 | O[C@@H]1CCO[C@H](c2ccc3ccccc3c2)C1 | 107% (inactive)
39 | CCCCC/C=C\C/C=C/CCCCCCCCNC(=O)Nc1ccc([N+](=O)[O-])cc1 | 84.5% (inactive)
